From PubChem
Tau FP inhib: inhibitors of human tau fibril formation; P10636; K18 P301L tau heparin fibrillization, Alexa594 FP, 6 h; Potency, µM (titrated, usually from 57.7 µM), without a hit: top-dose activity, negative = inhibition, most hits filed as inhibitors; 280,000 tested, 0.39% active; AID 1468; active = well fitted curve in the direction sought with a large enough effect; inconclusive = small, poorly fitted or top-dose-only effect, or another doubt; inactive = no such curve, though single readings can be large; an effect the other way counts as inactive or inconclusive; also: nearly all actives have a fitted effect of over 55% in size
Target sequence (P10636 561-689 P618L limits assumed): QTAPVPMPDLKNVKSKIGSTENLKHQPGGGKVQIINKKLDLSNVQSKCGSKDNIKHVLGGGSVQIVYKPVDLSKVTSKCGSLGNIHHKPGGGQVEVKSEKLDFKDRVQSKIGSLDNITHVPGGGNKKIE
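Compound effects on tau fibrillization are measured by Alexa 594 fluorescence polarization (ex 555, em 632 nm). K18 P301L tau is used at 15 uM with 0.24 uM labeled tracer, and 20 uM heparin induces aggregation over 6 hr at 37 C.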
ALDH1A1 inh: ALDH1A1 (human) enzyme inhibition; P00352; Purified ALDH1A1, NADH fluorescence, propionaldehyde substrate; Potency, µM (titrated, usually from 75.3 µM), inactives show at the highest dose activity, negative = inhibition, usual class: inhibitors; 220,000 tested, 7.3% active; AID 1030;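 also: plate controls were no enzyme wells and a reference inhibitor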
Tau ThT inhib: tau fibrillization inhibition (ThT binding) | P10636 | recombinant tau K18 P301L, heparin-induced fibrillization, ThT fluorescence | Potency, µM (doses to about 57.4 µM), for inactives: at the top dose activity, negative = inhibition, hits mostly inhibitors | 270,000 tested, 2.1% active; active = well fitted curve in the direction sought with a large enough effect; inconclusive = small, poorly fitted or top-dose-only effect, or another doubt; inactive = no such curve, though single readings can be large; an effect the other way counts as inactive or inconclusive; also: nearly all actives have a fitted effect of over 55% in size
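Tau K18 P301L fragment (15 uM unlabeled plus 0.24 uM Alexa 594-labeled) in 100 mM sodium acetate pH 7 with compound, fibrillization induced by 20 uM heparin for 6 hr at 37 C. Thioflavin T (30 uM) added, fluorescence read after 1 hr (ex 450, em 510 nm).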
Tau fluor cs: counter-screen for tau fibril formation inhibitors | Potency, µM (doses to about 57.7 µM), without a hit: at the top dose activity change, negative = decrease | tau K18 P301L (four-repeat tau fragment) Alexa594 fluorescence, heparin fibrillization | 280,000 tested, 0.93% active; active = well fitted curve in the direction sought with a large enough effect; inconclusive = small, poorly fitted or top-dose-only effect, or another doubt; inactive = no such curve, though single readings can be large; an effect the other way counts as inactive or inconclusive; also: nearly all actives have a fitted effect of over 55% in size
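Human K18 P301L tau (15 uM unlabeled plus 0.24 uM Alexa 594-labeled, final) in 100 mM sodium acetate pH 7 was mixed with compound and 20 uM heparin and incubated 6 hr at 37 C.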
JMJD2E inh: blocks human JMJD2E demethylase activity. AID 2147. 230,000 tested, 1.6% active. Potency, µM (titrated, usually from 57.1 µM), inactives show top-dose activity change, negative = inhibition, usual class: inhibitors. JMJD2E catalytic domain, FDH-coupled NADH fluorescence (FDH is formaldehyde dehydrogenase);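 also: 0% = wells with enzyme and -100% = buffer wells without enzyme; nearly all actives have a fitted effect of over 50% in size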
Target sequence (B2RXH2 1-337 limits assumed): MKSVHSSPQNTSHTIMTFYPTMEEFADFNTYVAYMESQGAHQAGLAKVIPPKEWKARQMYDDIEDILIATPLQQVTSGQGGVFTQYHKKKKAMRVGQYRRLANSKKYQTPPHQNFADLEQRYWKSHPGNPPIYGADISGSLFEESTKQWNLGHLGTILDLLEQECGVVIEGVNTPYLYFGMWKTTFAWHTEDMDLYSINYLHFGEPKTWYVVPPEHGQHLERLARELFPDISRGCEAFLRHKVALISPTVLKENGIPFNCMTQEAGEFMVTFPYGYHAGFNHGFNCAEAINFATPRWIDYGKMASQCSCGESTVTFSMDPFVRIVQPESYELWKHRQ
HPGD block: HPGD (human) dehydrogenase inhibition. AID 894. Potency, µM, for the others: at the top dose activity change, negative = inhibition, hits mostly inhibitors. purified HPGD, NADH fluorescence kinetic, PGE2 substrate. 150,000 tested, 4.3% active. P15428
Target sequence (P15428 whole entry, looked up): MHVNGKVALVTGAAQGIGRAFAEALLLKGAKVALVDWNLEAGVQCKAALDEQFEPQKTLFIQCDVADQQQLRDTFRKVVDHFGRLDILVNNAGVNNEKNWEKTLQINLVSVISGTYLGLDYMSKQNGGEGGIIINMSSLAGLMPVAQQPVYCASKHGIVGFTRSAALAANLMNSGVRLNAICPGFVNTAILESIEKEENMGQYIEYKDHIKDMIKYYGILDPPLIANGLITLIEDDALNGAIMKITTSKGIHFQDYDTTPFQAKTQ
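NADH formation kinetics: reaction with 30 uM PGE2 and 1 mM NAD+ (final), 20 nM enzyme, Tris-HCl pH 8 with Tween 20, after 15 min compound preincubation at room temperature. Fluorescence change, last versus first of five reads.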
* marks the source's active call; other numbers are inactive results; u = inconclusive; x = no result given; [ ] = remark or other dose. Shown are actives, neighbours in structure and some others; about 9.9% of the full set was active somewhere. Unless noted, calls follow the shape of the dose curve; as a rule, active = well fitted inhibition curve with a large enough effect (not every such curve was filed as active); inconclusive = small, poorly fitted or top-dose-only effect, or another doubt; inactive = no such curve, though single readings can be large or run the other way. Unless noted, % is scaled to controls: 0 for no effect and ±100 for the full control effect; potency is read from the fitted curve at half-maximal effect.

SMILES	Tau FP inhib	ALDH1A1 inh	Tau ThT inhib	Tau fluor cs	JMJD2E inh	HPGD block
COC(=O)c1sc(=S)n(-c2ccccc2OC)c1N	0.8%	7.3%	-15.3%	-16.1%	-1.0%	14.1µM*
S=C1SCN(Cc2cccnc2)CN1Cc1cccnc1	-3.8%	14.1µM*	-4.4%	1.7%	18.1%	x
O=C(NCc1ccco1)C1CC(=O)N(CCc2ccccc2)C1 (stereo not given)	-2.7%	22.4µM*	-17.3%	-6.2%	u	-7.9%
O=c1c2ccccc2nc(/C=C/c2ccc3c(c2)OCO3)n1CCCO	7.0%	-12.4%	-4.7%	-11.0%	-23.1%	x
O=S(=O)(c1cnc(Cl)c(Cl)c1)N1CCN(c2ncccn2)CC1	1.7%	0.794µM*	0.2%	-2.3%	20.9%	x
Cc1cc(NC(=O)CSc2cn(C)c3ccccc23)no1	-3.2%	-9.7%	-19.9%	-11.1%	-5.3%	-6.2%
Nc1nc(-c2ccc(-n3nncc3-c3ccco3)cc2)cs1	9.4%	x	-22.6%	-31.3%	-4.2%	x
CN(C)c1ccc(N2CC(C)(C)C2=O)cc1	8.0%	-4.9%	-2.3%	-3.3%	6.3%	x
COC(=O)CC1C(=O)NCCN1C(=O)CSc1nnc(Nc2ccc(OC)cc2)s1 (stereo not given)	-1.7%	25.1µM*	-7.9%	-7.3%	-15.0%	u
O=C(NCCc1csc(-c2cccnc2)n1)c1ccc(Br)o1	2.3%	22.4µM*	-6.1%	2.9%	-17.7%	u
O=c1c2c3c(sc2n(CCN2CCCC2)c(=O)n1Cc1ccco1)CCCCC3	-0.8%	5.01µM*	-2.4%	-11.9%	-4.1%	-9.8%
Cc1cc2c(nc1C)CCCCN2C[C@H](C)O/N=C1/[C@H]2O[C@@H]2[C@@H](O)[C@H]2[C@H]1CCn1c(=O)n(-c3ccccc3)c(=O)n12	4.4%[11.6 µM]	-10.1%[13.5 µM]	-15.9%[11.5 µM]	-10.4%[11.6 µM]	x	x
O=[N+]([O-])c1ccc(C(=S)N2CCN(Cc3ccccc3)CC2)cc1	8.6%	14.1µM*	u	u	-5.8%	-21.7%
O=C(CN1CCN(c2ncc(C(F)(F)F)cc2Cl)CC1)N1CCN(c2ncc(C(F)(F)F)cc2Cl)CC1	-1.7%	3.98µM*	u	-16.1%	-2.5%	-25.5%
Cc1cc(C)cc(NC(=O)C2CCN(S(=O)(=O)c3cn(C)cn3)CC2)c1	2.4%	x	5.5%	2.9%	x	x
COC(=O)c1sccc1NC(=O)NC1CCCCC1	-9.5%	-6.3%	-4.3%	-6.6%	-4.7%	x
CN1CCN(C(=O)c2ccc3ccccc3c2)CC1	0.8%	-3.4%	3.9%	1.7%	4.5%	15.8µM*
COc1ccc(C2C(C#N)=C(N)Oc3cc(C)n(Cc4ccco4)c(=O)c32)cc1 (stereo not given)	-0.6%	u	3.1%	-6.2%	6.9%	3.3%
O=C(NCc1ccccc1)c1ccc2nccnc2c1	-5.0%	-1.0%	-6.6%	-6.0%	-2.8%	-26.9%
Cc1ccc(C(=O)N2CCN(c3cc(=O)[nH]nc3-c3ccccc3)CC2)cc1	-3.9%	15.8µM*	-11.3%	-2.9%	2.3%	0.4%
Cc1cc2n(n1)SC(Nc1ccc(F)cc1)N2 (stereo not given)	2.6%	28.2µM*	-1.2%	-3.9%	-6.5%	-12.5%
Cc1ccc(-c2cc(C(=O)NCC3CCCO3)no2)cc1 (stereo not given)	-5.0%	u	-9.5%	-5.5%	2.6%	14.1µM*
C/C(=N\[N+](C)(C)C)c1ccc(C)c(C)c1	x	-4.8%[13.5 µM]	x	x	x	-1.3%
CC1=C(C(=O)Nc2ccc(C)cc2)C(c2cccs2)NC(=S)N1 (stereo not given)	-3.5%	u	-3.2%	-8.3%	5.3%	-2.3%
COc1cccc([C@@H]2Oc3ccc(Br)cc3C[C@H]2OC(=O)Nc2cc(OC)c(OC)c(OC)c2)c1	-2.4%	-6.4%	-3.6%	-11.6%	6.5%	-11.0%
SMILES	Tau FP inhib	ALDH1A1 inh	Tau ThT inhib	Tau fluor cs	JMJD2E inh	HPGD block
Cc1ccc(CN2C(=O)c3ccccc3Sc3ccc(C(=O)NCCCN4CCOCC4)cc32)cc1	-8.3%	x	-6.8%	-25.3%	x	x
Cc1cccc(NC(=O)C(C)OC(=O)c2ccccc2NS(=O)(=O)c2cc(C)c(C)c([N+](=O)[O-])c2)c1 (stereo not given)	7.0%	-1.4%	-13.6%	u	-8.9%	-7.0%
COc1cc(C2=NOC(C(=O)NCc3ccco3)C2)cc(OC)c1OC (stereo not given)	6.9%	6.4%	5.8%	0.2%	3.3%	-1.8%
Cc1cccc(C#N)c1NC1=CC(=O)CC(C)(C)C1	-0.1%	7.94µM*	4.9%	1.2%	u	-14.1%
N#CC(C(=O)OC1CCCCC1)c1nc2ccccc2nc1N1CCOCC1 (stereo not given)	-13.5%	0.8%	-13.7%	-5.5%	4.5%	-15.4%
CN(C)c1ccc(CNC(=O)C2COc3ccccc3C2)cc1 (stereo not given)	5.0%	x	-12.6%	-12.7%	x	x
Oc1ccccc1-c1nnc(-c2ccc(C(F)(F)F)cc2)o1	-1.2%	u	-9.9%	-8.4%	u	-25.7%
CCCCC#CC1C=CC(Oc2cc(OC)c(OC)c(OC)c2)C(COC(=O)OCC)O1 (stereo not given)	9.1%[11.6 µM]	-3.9%[13.5 µM]	-14.0%[11.5 µM]	-13.5%[11.6 µM]	x	x
O=C(CCSCCC(=O)NCc1ccco1)NCc1ccco1	u	17.8µM*	14.1µM*	-21.3%	u	15.8µM*
S=C(c1ccc(-c2cccc(Cl)c2)o1)N1CCCCC1	-6.5%	14.1µM*	u	-23.7%	-6.5%	x
Cn1cnnc1Sc1ccc(C(=O)NCCC23CC4CC(CC(C4)C2)C3)cc1[N+](=O)[O-]	0.8%	2.82µM*	4.2%	-1.7%	-0.4%	-4.7%
O=[N+]([O-])c1cc(/C=N/n2c(-c3cccnc3)n[nH]c2=S)ccc1Cl	1.7%	2µM*	u	-29.0%	2.3%	3.98µM*
O=C(NC(=S)NCCC1=CCCCC1)c1ccccc1Br	-8.6%	7.08µM*	u	-24.5%	4.6%	x
Cc1ccccc1Nc1oc(-c2ccccc2)nc1-c1ccccc1F	u	1.8%	-6.2%	-21.0%	2.2%	-18.1%
Cc1cccnc1-n1c(CCN2C(=O)c3ccccc3C2=O)nc2ccccc2c1=O	-2.1%	17.8µM*	1.2%	1.8%	6.9%	-14.9%
CCn1c(SCC(=O)Nc2ccc(N(C)C)cc2)nnc1-c1cccc(C)c1	13.8%	u	u	-17.7%	9.1%	-10.6%
O=C(O)CCN1C(=O)/C(=C/c2ccc(-c3nc4ccccc4s3)o2)SC1=S	-5.0%	3.55µM*	1.26µM*	-25.5%	-12.3%	12.6µM*
Cc1cc(C)c2c(=O)cc(CSc3nnc(-c4ccccc4)n3C)[nH]c2c1	4.1%	x	2.3%	0.5%	x	x
C/C(Cl)=C/Cn1c(SC(C)C)nc2c1c(=O)[nH]c(=O)n2C	-10.0%	5.01µM*	-5.7%	-5.2%	-5.2%	u
O=C(CN1CCCc2ccccc21)N/N=C/c1ccc(O)cc1O	10.1%	5.4%	u	u	25.1µM*	-11.2%
COc1ccc(-c2oc(NC(=O)CCl)c(C#N)c2-c2ccc(OC)cc2)cc1	-15.1%	2.51µM*	25.1µM*	15.8µM*[quencher]	u	-16.3%
Oc1ccccc1C(=S)N1CCCCC1	-6.2%	u	u	-2.4%	-1.9%	14.1µM*
